Each compound was assayed on Vero E6 infected with SARS-CoV-2 (assay: morphology score (similarity to uninfected cells); higher = more like uninfected cells). Conditions: 24 h.

| Structure (SMILES) | morphology score |
| --- | --- |
| COc1c(OCCCN2CCOCC2)ccc2c1N=C(NC(=O)c1cnc(N)nc1)N1CCN=C21 [copanlisib] (0.833333 µM) | -0.0397 |
| CC(=O)Nc1ccc(S(=O)(=O)Nc2ccc([N+](=O)[O-])cc2)cc1 [sulfanitran] (10 µM) | -0.126 |
| CC1OC2(CS1)CN1CCC2CC1 (configuration not stated) [cevimeline] (10 µM) | 0.0787 |
| NCc1cc(O)no1 [muscimol] (10 µM) | -0.00274 |
| CC(C)(Cc1c[nH]c2ccc(Cl)cc12)NCCOc1ccccc1OCC1CC1 (0.833333 µM) | 0.193 |
| Oc1ccc2c3c1O[C@H]1c4c(c5ccccc5n4Cc4ccccc4)C[C@@]4(O)[C@@H](C2)N(CC2CC2)CC[C@]314 [N-benzylnaltrindole] (0.833333 µM) | 0.148 |
| CN(C)c1cccc(-c2c3c(=O)n(-c4ccccc4Cl)[nH]c3cc(=O)n2C)c1 (10 µM) | 0.165 |
| Cc1cc(C)c(S(=O)(=O)n2cc(C)cc2C)c(C)c1 (10 µM) | 0.0664 |
| CN1CCC[C@@H]1CCO[C@](C)(c1ccccc1)c1ccc(Cl)cc1 [clemastine] (10 µM) | 0.677 |
| Clc1ccc(C(Cn2ccnc2)OCc2c(Cl)cccc2Cl)c(Cl)c1 (configuration not stated) [isoconazole] (10 µM) | 0.222 |
| CCOc1ccc(S(=O)(=O)O)c2cccnc12 [actinoquinol] (10 µM) | 0.0631 |
| C=CC[C@]1(O)CC[C@H]2[C@@H]3CCC4=CC(=O)CCC4=C3C=C[C@@]21C [altrenogest] (10 µM) | 0.0206 |
| Cn1c(C#N)ccc1-c1ccc2c(c1)C(C)(C)OC(=S)N2 [tanaproget] (10 µM) | 0.0429 |
| CC(=O)NS(=O)(=O)c1ccc(NC(=O)c2ccccc2C(=O)O)cc1 [phthalylsulfacetamide] (10 µM) | 0.21 |
| Cc1ccccc1/N=N/c1ccc(/N=N/c2c(O)ccc3ccccc23)c(C)c1 [sudan-IV] (10 µM) | 0.126 |
| NC(=O)c1cnccn1 [pyrazinamide] (10 µM) | 0.0672 |
| CCOC(=O)c1ncc2[nH]c3cccc(OC(C)C)c3c2c1C (10 µM) | 0.286 |
| Cc1cc(CN2CCN(c3c(Br)cnc4nc(-c5ccc(N6CCN(C)CC6)cc5)[nH]c34)CC2)no1 (10 µM) | 0.247 |
| O=C(Nc1ccc(CN2CCOCC2)cc1)c1ccc(-c2cccc(Cl)c2)o1 (10 µM) | 0.194 |
| COc1cccc([C@@H](C)NCCCc2ccccc2Cl)c1 [tecalcet] (10 µM) | 0.534 |
| CCOC(=O)Nc1ccc2c(c1)N(C(=O)CN(CC)CC)c1ccccc1CC2 (10 µM) | 0.0358 |
| CN1CCC(COc2cnc(-c3cccc(Cn4nc(-c5cccc(C#N)c5)ccc4=O)c3)nc2)CC1 (10 µM) | 0.207 |
| c1cc(-c2cnn3cc(-c4ccc(N5CCNCC5)cc4)cnc23)c2cccnc2c1 (0.833333 µM) | -0.148 |
| O=c1[nH]c(=O)n([C@H]2C[C@H](O)[C@@H](CO)O2)cc1/C=C/Br [brivudine] (10 µM) | 0.0102 |
| CC(C)(C)c1ccc(C(=O)Nc2cn3cc(-n4ccnc4)ccc3n2)cc1 (10 µM) | -0.0468 |
| Cc1[nH]c2ccccc2c1CCNCc1ccc(/C=C/C(=O)NO)cc1 [panobinostat] (0.833333 µM) | -0.0995 |
| O=C(O)c1cc2occc2[nH]1 (10 µM) | -0.103 |

Source: the supplement of paper PMC13380429
